Active and inactive are the calls of the source. Unless noted, no rule for the calls is given here.
Experiments:
[1] = system: Wnt5a (protein binding on small-molecule microarray); test: small molecules binding Wnt5a protein – biophysical, small-molecule microarray, 635/667 nm fluorescence, primary screen (AID 1142); conditions: 635 nm fluorescence, higher = more signal;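 also: fluorescence read at 667 nm with signal to noise per printed feature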
[2] = ATP-based viability of Huh7 replicon cells – cell-based, CellTiter-Glo luminescence, basal, 48 h, cytotoxicity control for HCV replication inhibitor project, primary screen (AID 1143); conditions: higher = more signal, called active from +8 up or from −8 down;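 also: Huh7 hepatoma cells carrying a hepatitis C replication reporter with no stimulus; test concentration not given here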
[3] = Pseudomonas biofilm growth suppression – PAO1 strain, BacTiter-Glo luminescence, LB-PBS, primary screen (AID 1144); conditions: P. aeruginosa PAO1 biofilm, 12 h, higher = more signal
[4] = basal CRE-LacZ reporter activity in PC12 – cell-based, unstimulated, primary screen (AID 1145); conditions: no forskolin, luminescence, 4.5 h, higher = more signal, called active from +8 up or from −8 down
[5] = forskolin-driven CRE-LacZ activity in PC12 – cell-based, CRE-LacZ reporter, forskolin-stimulated, primary screen (AID 1146); conditions: luminescence, 4.5 h, higher = more signal, called active from +8 up or from −8 down;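 also: PC12 cells with 6xCRE LacZ reporter stimulated by forskolin 10 µM; beta-galactosidase reporter signal reflecting CREB driven transcription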
[6] = biological target: Streptavidin (Streptomyces avidinii) (UniProt P22629); test: compounds binding control protein streptavidin – biophysical, small-molecule microarray, 635/667 nm fluorescence, artefact control for SMM compound annotation, primary screen (AID 1147); conditions: higher = more signal;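 also: signal reflects streptavidin binding to arrayed compounds as a control protein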
Streptavidin (Streptomyces avidinii), sequence (P22629 whole entry, looked up): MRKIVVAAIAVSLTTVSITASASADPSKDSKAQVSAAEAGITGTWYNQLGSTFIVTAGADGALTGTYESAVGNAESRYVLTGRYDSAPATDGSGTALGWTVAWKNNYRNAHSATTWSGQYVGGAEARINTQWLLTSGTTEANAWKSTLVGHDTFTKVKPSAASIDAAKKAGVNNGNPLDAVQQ

[7] = probe aInhba binding on compound microarray – biochemical, small-molecule microarray, 635/667 nm fluorescence, primary screen (AID 1148); conditions: higher = more signal;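 also: score merges 667nm spot fluorescence with signal-to-noise for antibody binding to printed compounds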
[8] = biological target: Torsin-1A (Homo sapiens) (UniProt O14656); test: TOR1A wild-type binding on microarray – cell lysate, small-molecule microarray, lysate, 635/667 nm, primary screen (AID 1149); conditions: COS7 hTOR1A-WT lysate, 635 nm fluorescence, higher = more signal
Torsin-1A (Homo sapiens), sequence (O14656 whole entry, looked up): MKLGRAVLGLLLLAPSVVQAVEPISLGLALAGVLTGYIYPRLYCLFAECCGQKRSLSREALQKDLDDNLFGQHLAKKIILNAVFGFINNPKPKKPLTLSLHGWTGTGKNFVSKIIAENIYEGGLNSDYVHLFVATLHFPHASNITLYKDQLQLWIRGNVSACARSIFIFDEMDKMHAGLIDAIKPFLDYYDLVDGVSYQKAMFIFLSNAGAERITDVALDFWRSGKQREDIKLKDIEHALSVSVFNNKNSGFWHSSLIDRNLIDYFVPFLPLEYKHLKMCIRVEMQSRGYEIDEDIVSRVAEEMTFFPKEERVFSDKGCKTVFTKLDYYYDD

[9] = biological target: Torsin-1A (Homo sapiens) (UniProt O14656); test: torsin A mutant lysate binding on microarrays – cell lysate, small-molecule microarray, COS7 lysate, 635/667 nm fluorescence, primary screen (AID 1150); conditions: COS7 hTOR1A mutant lysate, 635 nm fluorescence, higher = more signal;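 also: score pools 667 nm emission and signal to noise measuring lysate protein binding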
[10] = system: Sonic hedgehog protein (Shh); test: Sonic hedgehog microarray binding compounds – biochemical, small-molecule microarray, 635/667 nm fluorescence, primary screen (AID 1151); conditions: 635 nm fluorescence, higher = more signal;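 also: Shh protein binding to compounds spotted on small-molecule microarray slides; score combines spot fluorescence intensity with signal-to-noise across triplicate slides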
[11] = optical density shifts of acrAB sulA E. coli – strain DRC41, OD650, 48 h, E. coli filamentation inducer project, primary screen (AID 1152); conditions: higher = more signal, called active from +8 up or from −8 down;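 also: E. coli MC1000 strain DRC41 lacking acrAB efflux pump and sulA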
[12] = probe aLefty1 binding on compound microarray – biochemical, small-molecule microarray, 635/667 nm fluorescence, primary screen (AID 1153); conditions: higher = more signal;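 also: score merges spot fluorescence with signal-to-noise ratio from the scanned slide images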
[13] = plasmodial surface anion channel blockers, osmotic lysis – cell-based, P. falciparum Indochina, OD700, 1 h, primary screen (AID 1154); conditions: P. falciparum Indochina infected RBC osmotic lysis, higher = more signal, called active from +8 up or from −8 down
[14] = plasmodial surface anion channel blockers, osmotic lysis – cell-based, P. falciparum Indochina, OD700, 2 h, primary screen (AID 1155);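 also: lysis reports solute entry through the parasite surface anion channel PSAC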; conditions: P. falciparum Indochina infected erythrocytes, higher = more signal, called active from +8 up or from −8 down
[15] = changes in parasitized red cell lysis, either direction – P. falciparum Indochina, OD700, 3 h, PSAC antagonist project, primary screen (AID 1156); conditions: P. falciparum-infected erythrocytes, osmotic lysis, higher = more signal, called active from +8 up or from −8 down
[16] = plasmodial surface anion channel blockers, osmotic lysis – cell-based, P. falciparum Indochina, OD700, 18 h, primary screen (AID 1157); conditions: P. falciparum Indochina infected erythrocytes, osmotic lysis OD700, 18 h; higher = more signal, called active from +8 up or from −8 down
[17] = S6 kinase pathway phospho-S6 level changes – cell-based, A549, cytoblot, luminescence, serum-stimulated, primary screen (AID 1158); conditions: 5 h, higher = more signal;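 also: serum-stimulated A549 lung adenocarcinoma cells; signal is phosphorylated S6 detected by cytoblot immunostaining with HRP secondary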
[18] = biological target: NADPH oxidase 2 (Homo sapiens) (UniProt P04839); test: compounds shifting NOX2 Amplex Red fluorescence – cell-based, HEK293-NOX2, PMA-stimulated, NOX inhibitor project, primary screen (AID 1159); conditions: 45 min, higher = more signal, called active from +8 up or from −8 down; also: test concentration not given here
NADPH oxidase 2 (Homo sapiens), sequence (P04839 whole entry, looked up): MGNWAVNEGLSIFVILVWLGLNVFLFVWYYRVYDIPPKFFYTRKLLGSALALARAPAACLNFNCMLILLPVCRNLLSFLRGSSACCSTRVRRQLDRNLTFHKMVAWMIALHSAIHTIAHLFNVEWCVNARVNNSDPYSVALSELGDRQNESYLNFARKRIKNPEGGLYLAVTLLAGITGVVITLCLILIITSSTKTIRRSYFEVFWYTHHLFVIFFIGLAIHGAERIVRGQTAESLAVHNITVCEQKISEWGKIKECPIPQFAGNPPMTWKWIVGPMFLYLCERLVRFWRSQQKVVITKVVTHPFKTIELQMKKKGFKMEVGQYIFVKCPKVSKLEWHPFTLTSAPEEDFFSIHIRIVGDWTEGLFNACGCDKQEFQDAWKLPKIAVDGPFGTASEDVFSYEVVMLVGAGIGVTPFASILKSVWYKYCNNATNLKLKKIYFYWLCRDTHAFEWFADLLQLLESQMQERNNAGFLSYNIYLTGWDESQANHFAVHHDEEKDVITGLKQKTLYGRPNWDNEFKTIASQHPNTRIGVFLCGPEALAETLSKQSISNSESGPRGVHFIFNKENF

[19] = biological target: NADPH oxidase 4 (Homo sapiens) (UniProt Q9NPH5); test: compounds shifting NOX4 Amplex Red fluorescence – cell-based, HEK293-NOX4, tetracycline-induced, NOX inhibitor project, primary screen (AID 1160); conditions: HEK293-NOX4, Amplex Red H2O2 fluorescence, 45 min; higher = more signal, called active from +8 up or from −8 down
NADPH oxidase 4 (Homo sapiens), sequence (Q9NPH5 whole entry, looked up): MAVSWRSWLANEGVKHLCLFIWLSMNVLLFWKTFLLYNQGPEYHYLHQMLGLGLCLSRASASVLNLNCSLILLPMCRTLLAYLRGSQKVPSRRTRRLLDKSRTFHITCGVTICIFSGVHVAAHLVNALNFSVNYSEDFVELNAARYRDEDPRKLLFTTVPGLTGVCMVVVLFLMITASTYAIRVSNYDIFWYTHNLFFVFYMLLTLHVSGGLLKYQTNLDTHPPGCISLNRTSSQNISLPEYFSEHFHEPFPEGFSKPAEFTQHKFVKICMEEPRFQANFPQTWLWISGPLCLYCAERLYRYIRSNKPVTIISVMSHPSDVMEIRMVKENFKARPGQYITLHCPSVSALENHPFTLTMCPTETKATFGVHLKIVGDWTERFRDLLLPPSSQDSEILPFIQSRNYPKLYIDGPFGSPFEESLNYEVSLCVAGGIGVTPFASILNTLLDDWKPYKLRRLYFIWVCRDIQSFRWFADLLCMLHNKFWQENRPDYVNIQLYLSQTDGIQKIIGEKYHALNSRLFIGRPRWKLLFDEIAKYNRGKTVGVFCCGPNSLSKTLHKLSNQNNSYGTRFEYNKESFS

[20] = biological target: NADPH oxidase 5 (Homo sapiens) (UniProt Q96PH1); test: compounds shifting NOX5 Amplex Red fluorescence – cell-based, HEK293-NOX5, NOX inhibitor project, primary screen (AID 1161); conditions: HEK293-NOX5, ionomycin, 45 min, higher = more signal
NADPH oxidase 5 (Homo sapiens), sequence (Q96PH1 whole entry, looked up): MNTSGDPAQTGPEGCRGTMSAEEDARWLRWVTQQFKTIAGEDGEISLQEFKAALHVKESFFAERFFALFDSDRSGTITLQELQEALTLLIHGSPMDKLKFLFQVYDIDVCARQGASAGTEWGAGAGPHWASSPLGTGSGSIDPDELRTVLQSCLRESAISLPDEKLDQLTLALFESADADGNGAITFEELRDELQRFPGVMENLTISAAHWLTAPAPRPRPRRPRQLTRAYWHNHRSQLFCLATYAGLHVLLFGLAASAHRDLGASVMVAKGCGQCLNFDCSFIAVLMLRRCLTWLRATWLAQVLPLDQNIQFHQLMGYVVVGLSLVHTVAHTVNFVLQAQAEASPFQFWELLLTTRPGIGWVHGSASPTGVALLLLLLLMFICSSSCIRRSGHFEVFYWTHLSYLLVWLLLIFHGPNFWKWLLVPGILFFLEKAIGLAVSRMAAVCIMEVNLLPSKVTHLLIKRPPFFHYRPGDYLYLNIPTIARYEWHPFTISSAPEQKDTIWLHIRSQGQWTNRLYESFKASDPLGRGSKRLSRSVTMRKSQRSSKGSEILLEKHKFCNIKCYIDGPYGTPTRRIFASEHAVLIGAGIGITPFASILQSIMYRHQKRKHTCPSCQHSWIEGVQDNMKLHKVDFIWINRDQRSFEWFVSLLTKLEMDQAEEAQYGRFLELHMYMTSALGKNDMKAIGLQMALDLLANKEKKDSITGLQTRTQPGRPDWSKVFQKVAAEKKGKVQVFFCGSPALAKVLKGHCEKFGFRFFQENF

Row | Compound | composite z-score [1] | z-score [2] | z-score [3] | z-score [4] | z-score [5] | composite z-score [6] | composite z-score [7] | composite z-score [8] | composite z-score [9] | composite z-score [10] | z-score [11] | composite z-score [12] | z-score [13] | z-score [14] | z-score [15] | z-score [16] | z-score [17] | z-score [18] | z-score [19] | z-score [20]
1 | CCOc1ccc(N2C(=O)CSC2c2cccc([N+](=O)[O-])c2)cc1 (stereo not given) | 0.124 | -0.689 (inactive) | -0.245 (inactive) | -0.0243 (inactive) | -1.34 (inactive) | 0.804 | -0.0448 | 0.331 | 0.731 | 0.0304 | 0.379 (inactive) | 0.166 | 0.289 (inactive) | 0.285 (inactive) | 0.85 (inactive) | 0.0093 (inactive) | -0.287 | -0.957 (inactive) | -0.214 (inactive) | 0.887
2 | COC(=O)[C@@]1(Cc2ccccc2)[C@H]2c3cc(C(=O)N(C)C)n(CCc4c[nH]c5ccc(O)cc45)c3C[C@H]2CN1C(=O)c1ccccc1 | 0.0434 | -1.51 (inactive) | 0.562 (inactive) | 0.0041 (inactive) | 0.1 (inactive) | 0.0497 | 0.0878 | -0.343 | 0.604 | 0.647 | 0.263 (inactive) | -0.0831 | 7.05 (inactive) | -0.38 (inactive) | 0.102 (inactive) | -1.32 (inactive) | 1.82 | -2.52 (inactive) | -7 (inactive) | -2.41
3 | NC(=O)N1C(=O)C2C(C1=O)C1C=C(CCCO)C2C(C2CC2)N1Cc1cc2c(cc1Br)OCO2 (stereo not given) | -0.219 | -0.387 (inactive) | 1.44 (inactive) | 4.37 (inactive) | 0.0317 (inactive) | 0.129 | -0.157 | 0.0457 | 0.28 | 0.195 | -0.766 (inactive) | 0.19 | 4.92 (inactive) | 0.494 (inactive) | -0.23 (inactive) | 0.357 (inactive) | 0.415 | 0.334 (inactive) | -0.381 (inactive) | -0.344
4 | C=CC[C@]1(C(=O)N2CCOCC2)N=C(c2ccc(OCCCO)cc2)O[C@H]1c1ccccc1N=[N+]=[N-] | 0.268 | -4.25 (inactive) | -0.0153 (inactive) | -0.193 (inactive) | -1.78 (inactive) | 0.883 | 0.122 | 0.35 | 0.705 | -0.269 | 0.65 (inactive) | 0.448 | 33.6 (active) | 29.5 (active) | 3.29 (inactive) | 7.61 (inactive) | 2.04 | -1.82 (inactive) | 0.451 (inactive) | -2.56
5 | C=C(C)[C@@H]1CC=C(C(O)C2C=CC3C(=O)NC(=O)C3N2Nc2ccc(Cl)cc2Cl)CC1 (stereo not given in full) | 0.287 | -1.64 (inactive) | -0.995 (inactive) | 0.815 (inactive) | -0.113 (inactive) | 1.39 | 0.099 | -0.0124 | 0.455 | 0.393 | -2.9 (inactive) | 0.266 | 5.74 (inactive) | 1.4 (inactive) | -0.372 (inactive) | 1.61 (inactive) | -1.02 | -2.38 (inactive) | -6.41 (inactive) | -3.51
6 | COc1ccc([Si](C)(C)[C@@H]2[C@@H](CC(=O)N3Cc4ccccc4C[C@H]3CO)O[C@]3(C(=O)N(Cc4cccc(N5CCC5=O)c4)c4ccccc43)[C@H]2C)cc1 | 0.103 | -3.42 (inactive) | -0.0211 (inactive) | 2.03 (inactive) | 1.34 (inactive) | 0.244 | -0.0463 | 0.589 | 0.61 | 1.45 | -0.879 (inactive) | 0.199 | 2.84 (inactive) | 1.09 (inactive) | -0.2 (inactive) | 0.917 (inactive) | 0.275 | -0.355 (inactive) | 0.912 (inactive) | 2.11
7 | [N-]=[N+]=Nc1ccccc1[C@H]1OC(c2ccc(OCCCO)cc2)=N[C@@]1(Cc1ccccc1)C(=O)N1CCOCC1 | 0.267 | -4.05 (inactive) | -0.622 (inactive) | -0.0341 (inactive) | -1.62 (inactive) | 2.01 | 0.554 | 0.124 | 0.212 | 0.672 | -0.388 (inactive) | 0.342 | 30.8 (active) | 30.6 (active) | 2.96 (inactive) | 9.58 (active) | -0.0055 | -1.29 (inactive) | 1.27 (inactive) | 1.13
8 | O=c1cccc(-c2ccccc2Cl)o1 | -0.196 | -0.759 (inactive) | 0.387 (inactive) | 0.285 (inactive) | 0.556 (inactive) | 0.423 | 0.115 | 0.64 | 0.112 | 0.322 | -0.685 (inactive) | -0.456 | 0.298 (inactive) | 0.585 (inactive) | -0.187 (inactive) | 0.414 (inactive) | -0.767 | 0.182 (inactive) | -0.914 (inactive) | 0.863
9 | CCCC[C@@H]1C[C@H]1[C@@H](NC(=O)c1cccnc1)c1ccc(Cl)cc1 | -0.769 | -1.25 (inactive) | -0.128 (inactive) | -0.368 (inactive) | 0.834 (inactive) | -1.44 | -0.335 | -1.57 | -0.419 | -1.35 | -3.66 (inactive) | -0.321 | 2.29 (inactive) | 1.51 (inactive) | 0.395 (inactive) | 1.03 (inactive) | 0.348 | -0.56 (inactive) | -1.3 (inactive) | 0.715

— PubChem BioAssay
